CHOP inh: CHOP inhibition in unfolded protein response; AID 2732; inhibition, % at 10 µM; CHO-K1 CHOP-promoter luciferase, tunicamycin-induced, 15-18 h; 220,000 compounds, 3.8% hits;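 active means compounds that reduced the stress-induced luciferase reporter signal by more than about 70% of percent inhibition, limit read from the data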
Arbovirus anti: arbovirus infection inhibition | arbovirus infection cell-based antiviral screen | inhibition, % at 10 µM | 200,000 compounds, 0.37% hits; in the data active means inhibition above about 30%
L major viab: inhibitors of Leishmania major promastigote growth; Leishmania major promastigotes, resazurin fluorescence viability; inhibition, % at 10 µM; 200,000 compounds, 9% hits; AID 1063; in the data active means inhibition above about 50%;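 further: promastigotes grown with compound for 44 hours at 28 °C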
WT yeast gro inh: growth inhibition of WT yeast, mitochondrial fusion screen; mitochondrial fusion phenotypic screen, WT strain; inhibition, % at 10 µM; 190,000 compounds, 2.1% hits; in the data active means inhibition above about 58%; tested in S. cerevisiae
Of the large screens only hits and unclear results are named; the others gave an inactive call. Shown are actives, neighbours in structure and some others; about 12% of the full set was active somewhere.

O=C(Nc1cc([N+](=O)[O-])ccc1Cl)C(Sc1ccccc1)c1ccccc1 (configuration not stated)	L major viab 96
Cc1ccc(-c2nn(-c3ccccc3)c3[nH]c(=O)c(CNCc4ccccc4)cc23)cc1	L major viab 97
CCCc1ccc(C(=O)N2CCN(c3ccccc3OCC)CC2)cc1	CHOP inh 71
Cn1c(=O)c2ncn(CC(=O)Nc3cccc(-c4nc5ccccc5s4)c3)c2n(C)c1=O	CHOP inh 82
Cc1ccc(C(=O)O/N=C(\N)c2ccccc2)c(Cl)c1	CHOP inh 72 (no result: Arbovirus anti, L major viab, WT yeast gro inh)
Cc1ccc2[nH]c3c(c2c1)CN(C(=O)CN1CCSCC1)CC3	none
CS(=O)(=O)c1cnc(-c2cccnc2)nc1N	none
O=C(NCC1CCCO1)/C(=C/c1cn(-c2ccccc2)nc1-c1cccnc1)NC(=O)c1ccccc1 (configuration not stated)	none
CC(C)Sc1nc2ncnc(N)c2[nH]1	none
Cc1cc(O)c(/C=N/Nc2cccc(Cl)c2)c(=O)o1	L major viab 94
CNc1ccc(/C=C2\COc3ccccc3C2=O)cc1[N+](=O)[O-]	none
COc1ccc(NC2=Nc3ccccc3N3C2=Nc2c(c(C)nn2-c2ccc(C)cc2)C3c2cccnc2)cc1 (configuration not stated)	none
CC[C@H](C)C(C(=O)N1CCN(C(=O)OC(C)(C)C)CC1)n1cc(C(Cc2ccc(O)cc2)NC(=O)OC(C)(C)C)nn1 (some centres not stated)	none
Cc1cccc(C(C)(C)C)c1OCCCCN1CCCC1	L major viab 100
Cc1cc(C)c(C2=NOC3C4CCC(C4)C23)c(C)c1 (configuration not stated)	none
N#Cc1ccccc1S(=O)(=O)N1CCN(c2cnccn2)CC1	none
CCC(C)Nc1c([N+](=O)[O-])cc(C)cc1[N+](=O)[O-] (configuration not stated)	WT yeast gro inh 67
CCc1ccc(NC(=O)c2c(C(=O)Nc3ccccc3)sc3nc(C)cc(=O)n23)cc1	CHOP inh 82
COc1ccc(OCC(=O)C2CC2)c(C#N)c1	none (no result: Arbovirus anti, L major viab, WT yeast gro inh)
C/C(=N\OCC(=O)NC12CC3CC(CC(C3)C1)C2)c1cc2ccccc2o1	WT yeast gro inh 66
CNc1nc2c(Cl)cc(Cl)cc2s1	none (no result: Arbovirus anti, L major viab, WT yeast gro inh)
O=C(Cc1ccccc1)NNC(=O)c1cnccn1	none
COc1ccc(-c2nnc(SCC(=O)Nc3ccccc3)n2C)cc1	none
O=C1Nc2ccccc2/C1=C/c1cccnc1	L major viab 77.9
CN1CC(c2ccc(Cl)c(Cl)c2)[C@@]2(COc3ccccc3C2=O)[C@@]12C(=O)Nc1ccccc12 (some centres not stated)	CHOP inh 74, L major viab 81
O=C(Cn1nc(-c2ccc(Cl)cc2)c2ccccc2c1=O)NN1CCOCC1	none (no result: Arbovirus anti, L major viab, WT yeast gro inh)
CC(=O)N(C1CC(C)C(C#N)(C#N)C1(C#N)C#N)N(C)C (configuration not stated)	CHOP inh 92
Cc1ccccc1-c1nc(CN2CCC(C(=O)NCCC3=CCCCC3)CC2)c(C)o1	CHOP inh 71
CSc1ccc(S(=O)(=O)Nc2ccc(OCC(=O)N3CCOCC3)cc2)cc1	none
Oc1c(N=NC(=S)Nc2ccccc2F)c2ccccc2n1Cc1ccc(Cl)cc1	L major viab 96
COc1ccc(-c2csc(/C(C#N)=C\c3ccc(O)c([N+](=O)[O-])c3)n2)cc1OC	none (no result: Arbovirus anti, L major viab, WT yeast gro inh)
CC(OC(=O)CCc1nc2ccccc2c(=O)[nH]1)C(=O)NC1CCCC1 (configuration not stated)	none
C=CCn1c(SCC(=O)NNC(=O)Nc2ccc(C)cc2)nnc1-c1ccccc1	none (no result: Arbovirus anti, L major viab, WT yeast gro inh)
N/C(=N\OC(=O)c1ccc(Cl)cc1Cl)c1ccccn1	CHOP inh 79
FC(F)(F)c1cccc(N2CCN(c3ccc4nnc(-c5ccccc5)n4n3)CC2)c1	CHOP inh 85
COc1cccc(NC(=O)N(CCCN2CCOCC2)C(C)c2cc3ccccc3o2)c1 (configuration not stated)	L major viab 99 (no result: WT yeast gro inh)
O=S(=O)(Nc1ccc2c(c1)nc1n2CCN(Cc2ccccc2)C1)c1ccc(Cl)cc1	L major viab 97
Cc1cc(/C=C2\SC(=S)N(C)C2=O)c(C)n1-c1cccc(O)c1	none (no result: Arbovirus anti, L major viab, WT yeast gro inh)
O=C(CNC(=O)c1ccco1)OCc1cccc(Cl)c1	CHOP inh 74
CCOC(=O)c1sc2ncn(C(CC)C(=O)OC)c(=O)c2c1C (configuration not stated)	none
O=C(Nc1nc2c(s1)CCCC2)Oc1ccccc1	none
COc1ccc(C2CC(=O)c3cnc(NC(=O)c4ccccc4OC)nc3C2)c(OC)c1 (configuration not stated)	L major viab 86
CCOC(=O)c1c(-c2ccc(C)cc2)csc1NC(=O)C1CC=CCC1C(=O)O (configuration not stated)	Arbovirus anti 35
O=C(Nc1nc2c(s1)CCCC2)c1cc(-c2ccccc2)nc2ccccc12	CHOP inh 81
O=C(C1=C[C@@H](C2CCCCC2)C[C@@H](OCc2ccc(CO)cc2)O1)N1CCN(Cc2ccc3c(c2)OCO3)CC1	L major viab 56.7, WT yeast gro inh 75.9
CC1=C(C(=O)OCC(C)C)C(c2cccc(F)c2)N2C(=O)C(C)SC2=N1 (configuration not stated)	CHOP inh 78.2
COc1cc(Cl)c(C)cc1NC(=O)CNC(=O)Cn1cnc2ccccc2c1=O	none
O=C1CCC/C(=N/Nc2ccc(Cl)cc2)C1	L major viab 99
O=C1c2ccccc2NC(c2ccccc2)N1/N=C/c1ccccc1 (configuration not stated)	none
CC1(c2ccc(OC(F)F)cc2)NC(=O)N(CC(=O)Nc2ccc3c(c2)OCO3)C1=O (configuration not stated)	none
O=C1N/C(=C\c2ccc(O)cc2)C(=O)c2ccccc21	L major viab 100.3
COc1ccc(NC(=O)C2CCCNC2)cc1OCC(C)C (configuration not stated)	CHOP inh 77
O=C(CCC(=O)c1ccc(F)cc1)Nc1cc(Cl)cc(Cl)c1	CHOP inh 84
CN(C)S(=O)(=O)c1cccc(NC(=O)c2ccc(N3CCOCC3)c([N+](=O)[O-])c2)c1	none
O=C(CCCc1ccccc1)N1CCN(c2ccc([N+](=O)[O-])cc2)CC1	L major viab 58
CCCCCn1c(N2CCC(C(N)=O)CC2)nc2c1c(=O)[nH]c(=O)n2C	none
CCOc1ccc2c(c1)C(C)=CC(C)(C)N2C(=O)Nc1ccccc1	L major viab 50
Cc1cc(SCC(=O)NC(=O)c2cccn2C)nc2ccccc12	none (no result: Arbovirus anti, L major viab, WT yeast gro inh)
CCOc1cc(-c2nc(-c3ccc(C)nc3OCC)no2)cc(OCC)c1OCC	none
N#CCCC(CCC#N)C1=NCCc2ccccc21	none (no result: Arbovirus anti, L major viab, WT yeast gro inh)
O=C(OCC(=O)N1CCOCC1)c1cccc(S(=O)(=O)N2CCCc3ccccc32)c1	none (no result: Arbovirus anti, L major viab, WT yeast gro inh)
N#Cc1nc(-c2ccco2)oc1NCc1ccc(F)cc1	WT yeast gro inh 62
Cc1ccc(OCc2ccc(C(=O)Nc3nc4ccccc4n3C)o2)c([N+](=O)[O-])c1	none
COc1ccc(NC(=O)CSc2nnc(C3CCCCC3)n2N)cc1	none (no result: Arbovirus anti, L major viab, WT yeast gro inh)
COc1cc(-c2nnc(-c3ccc(N4CCOCC4)cc3)o2)cc(OC)c1OC	Arbovirus anti 47.7 (no result: CHOP inh)
Cc1cc(C)n(C(=O)c2ccc([N+](=O)[O-])cc2[N+](=O)[O-])n1	L major viab 99

Screening results from PubChem BioAssay.
